Measured values as given in PubChem BioAssay (NCATS).
Inconclusive results are not listed. The source made the active and inactive calls. The call rests on the fitted dose curve; in most records, active means well fitted curve in the direction sought with a large enough effect; inconclusive means small, poorly fitted or top-dose-only effect, or another doubt; inactive means no such curve, though single readings can be large; an effect the other way counts as inactive or inconclusive.

Experiments:
[1] = qHTS Assay for Identifying Gametocytocidal Compounds (AID 743244);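 further: on the % scale 0 is the no-effect control and ±100 the full control effect; actives lower the fluorescent signal which means gametocytes are killed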; settings: P. falciparum 3D7 stage III-V gametocytes, alamarBlue, 72 h; max response: active compounds read low
How it was run: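 P. falciparum 3D7 stage III–V gametocytes (20,000 cells/well) were exposed to compounds for 72 h at 37 °C, 5% CO2. AlamarBlue was then added for 24 h; decreased resorufin fluorescence (Ex 525/Em 598 nm) indicated loss of viability.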

[2] = P-glycoprotein substrates identified in KB-8-5-11 adenocarcinoma cell line, qHTS therapeutic library screen (AID 1346987); further: on the % scale 0 is the no-effect control and ±100 the full control effect; nearly all actives have a fitted effect of over 65% in size
How it was run: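 In this qHTS, P-gp-rich KB-8-5-11 cells received library compounds across a concentration range. Viability was quantified by luminescence after 72 h at 37 degree C.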

KB-3-1 = assay: Cytotoxic Profiling of Annotated Libraries Using Quantitative High-Throughput Screening (AID 1296008); settings: Five cell lines viability, CellTiter-Glo ATP luminescence, 48-72 h; max response: active compounds read low; further: on the % scale 0 is the no-effect control and ±100 the full control effect; nearly all actives have a fitted effect of over 60% in size
How it was run: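 Cytotoxicity was measured as CellTiter-Glo ATP luminescence, read after 10 min at room temperature. Compound treatment of the cells lasted 48 or 72 hr at 37 degrees Celsius in a qHTS format.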

astro = assay: Drug repurposing screens with cells derived from glioblastoma tumor samples (AID 1345199); settings: viability, ATP luminescence, 48 h; series mostly up to 45.9 µM; further: on the % scale 0 is the no-effect control and ±100 the full control effect; nearly all actives have a fitted effect of over 40% in size
How it was run: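 Primary testing used CD133+ neurospheres from four GBM patients, seven concentrations, 48 h exposure and ATP-based viability; confirmation added three slower-growing patient lines.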

[3] = target: Luciferin 4-monooxygenase (Photinus pyralis) (UniProt P08659); assay: Biochemical firefly luciferase enzyme assay for NPC (AID 624030);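 further: purified P. pyralis luciferase at 10 nM with luciferin and ATP substrate; 0% = DMSO and -100% = full luciferase inhibition by PTC124 control; nearly all actives have a fitted effect of over 70% in size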
How it was run: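 Direct inhibition of firefly luciferase enzyme (10 nM final, 50 mM Tris Acetate) assessed by luminescence within 5 minutes. Percent activity scaled between DMSO and PTC124 positive control, with concentration-effect curves classified by fit quality and response.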

Luciferin 4-monooxygenase (Photinus pyralis), sequence (P08659 whole entry, looked up): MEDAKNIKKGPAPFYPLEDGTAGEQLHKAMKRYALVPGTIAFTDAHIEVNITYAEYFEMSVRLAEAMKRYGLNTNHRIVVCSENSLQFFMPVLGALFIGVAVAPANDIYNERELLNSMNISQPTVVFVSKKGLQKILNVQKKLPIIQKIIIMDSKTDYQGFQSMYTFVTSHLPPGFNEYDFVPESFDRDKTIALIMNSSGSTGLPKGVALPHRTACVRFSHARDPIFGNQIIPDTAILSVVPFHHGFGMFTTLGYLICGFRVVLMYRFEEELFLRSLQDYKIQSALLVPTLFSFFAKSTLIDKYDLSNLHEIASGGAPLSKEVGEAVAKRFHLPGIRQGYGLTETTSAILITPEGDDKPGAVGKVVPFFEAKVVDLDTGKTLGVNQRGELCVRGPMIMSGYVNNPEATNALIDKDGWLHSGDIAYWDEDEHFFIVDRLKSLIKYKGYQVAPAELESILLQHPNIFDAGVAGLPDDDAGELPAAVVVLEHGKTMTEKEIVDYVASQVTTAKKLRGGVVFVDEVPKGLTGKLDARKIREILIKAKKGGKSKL

C[C@@H](N)C(=O)c1ccccc1
inactive: max response [1] -12.7% | Potency [2] | max response (KB-3-1) 2.24% | Potency (astro)

CN1CCN=C(c2ccccc2)c2cc(Cl)ccc21
inactive: Potency [3] | max response [1] 0.139% | max response (KB-3-1) 8.16% | Potency (astro)
